In the library only some 11% were active in any assay of this set; here they are far more common.
PLK1 PBD inh: PLK1 (human) polo-box domain binding inhibition. 2.8% of 360,000 active. Plk1 PBD binding of FITC phosphopeptide, fluorescence polarization. Potency, µM, for the others: max response, negative = inhibition, usual class: inhibitors; also: series mostly up to about 57 µM; % is scaled to controls: 0 for no effect and ±100 for the full control effect; nearly all actives have a fitted effect of over 65% in size
BAZ2B inh: inhibitors of human BAZ2B bromodomain. Q9UIF8. AlphaScreen BAZ2B-H3K14Ac peptide displacement. Potency, µM (titrated, usually from 114 µM), for the others: at the highest dose activity change, negative = inhibition, most hits filed as inhibitors. 4.4% of 360,000 active. AID 504333; also: % is scaled to controls: 0 for no effect and ±100 for the full control effect; nearly all actives have a fitted effect of over 60% in size
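In this displacement format the biotinylated H3(5-23) peptide acetylated at Lys14 serves as ligand at 50 nM, with BAZ2B at 50 nM in PBS pH 7.4 containing 0.01% Tween-20. Donor and acceptor beads are 10 ug/mL final.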
HP1b chromo inh: inhibitors of HP1-beta chromodomain binding to methylated histone tails | AID 540317 | Potency, µM (series often up to 114 µM), for inactives: at the highest dose activity change, negative = inhibition, most hits filed as inhibitors | 0.56% of 390,000 active | AlphaScreen HP1-beta / biotin-H3K9me3 peptide binding; also: nearly all actives have a fitted effect of over 70% in size
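HP1-beta protein (50 nM final) preincubated 30 min at room temperature with biotinylated H3(1-18)K9me3 peptide (50 nM) in PBS pH 7.4, 0.01% Tween-20, then compound added for 30 min. AlphaScreen streptavidin donor/nickel chelate acceptor beads (10 ug/mL final), 30 min dark, luminescence read.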
G9a inh: blocks human histone lysine methyltransferase G9a. Potency, µM (doses to about 102 µM), for inactives: at the top dose activity, negative = inhibition, most hits filed as inhibitors. AID 504332. Q96KQ7. G9a H3K9 monomethylation, AlphaScreen, 2 h. 8.8% of 350,000 active; also: % is scaled to controls: 0 for no effect and ±100 for the full control effect; nearly all actives have a fitted effect of over 75% in size
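AlphaScreen detection with an anti-monomethyl H3K9 antibody quantified product after a 2 h room-temperature reaction containing 500 nM biotinylated H3K9 peptide, 20 µM SAM and 20 nM enzyme, which had been preincubated 15 min with compound.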
JMJD2A Tudor: JMJD2A Tudor domain (human) inhibition | AID 504339 | 4.4% of 390,000 active | O75164 | Potency, µM (titrated, usually from 114 µM), for inactives: top-dose activity change, negative = inhibition, most hits filed as inhibitors | AlphaScreen JMJD2A-Tudor / H3K4me3 peptide binding; also: % is scaled to controls: 0 for no effect and ±100 for the full control effect; nearly all actives have a fitted effect of over 50% in size
VDR inhibitor: blocks the human vitamin D receptor. VDR-SRC2-3 peptide fluorescence polarization, 2 h. Potency, µM, inactives show max response, negative = inhibition, actives largely listed as inhibitors. AID 504847. 0.93% of 400,000 active. P11473; also: % is scaled to controls: 0 for no effect and ±100 for the full control effect
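Measured by FP: displacement of SRC2-3 coactivator peptide from VDR by library compounds, following a two-hour ambient incubation.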
* hit, by the source's call; [ ] = remark or other dose. Calls follow the shape of the dose curve; as a rule, active = well fitted curve in the direction sought with a large enough effect; inconclusive = small, poorly fitted or top-dose-only effect, or another doubt; inactive = no such curve, though single readings can be large; an effect the other way counts as inactive or inconclusive. Potency is read from the fitted curve at half-maximal effect.

Cc1ccc(C2=Nn3c(COc4ccc(Cl)cc4)nnc3SC2CC(=O)O)cc1 (stereo unspecified) was read as PLK1 PBD inh inconclusive, BAZ2B inh inconclusive, HP1b chromo inh 4%, G9a inh 40µM*, JMJD2A Tudor -8% and VDR inhibitor -30%.
FC(F)(F)C(F)(F)c1nnc2ccc(-n3ccnc3)nn12 was read as PLK1 PBD inh -12%, BAZ2B inh -2%, HP1b chromo inh 38%, G9a inh -36%, JMJD2A Tudor -8% and VDR inhibitor -11%.
For NS(=O)(=O)c1cc(C(=O)OCC(=O)c2ccc3c(c2)OCCO3)ccc1Cl the results were PLK1 PBD inh 30µM*, BAZ2B inh -24%, HP1b chromo inh 6%, G9a inh 24%[12.7 µM], JMJD2A Tudor -26% and VDR inhibitor -19%.
COc1ccc(-c2[nH]c(-c3ccc(F)cc3)nc2SCC(=O)NC2CCCC2)cc1 was read as PLK1 PBD inh -8%, BAZ2B inh inconclusive, HP1b chromo inh -17%, G9a inh -38%, JMJD2A Tudor inconclusive and VDR inhibitor 8%.
COc1ccc2c(=O)cc(C(=O)O)oc2c1 was read as PLK1 PBD inh -15%, BAZ2B inh -22%, HP1b chromo inh 36%, G9a inh 56µM*, JMJD2A Tudor -10% and VDR inhibitor -8%.
For Nc1nonc1-n1nnc(C(=O)N/N=C/c2cccc(Cl)c2)c1CN1CCCCCC1 the results were PLK1 PBD inh -11%, HP1b chromo inh 49%, JMJD2A Tudor -12% and VDR inhibitor -5%.
Screening Cc1ccc(F)cc1C(=O)N1CCCC(c2cc(C(=O)NCc3ccc(F)cc3)no2)C1 (stereo unspecified) returned PLK1 PBD inh -4%.
COCC(=O)Nc1cc(C)cn(Cc2c(F)cccc2Cl)c1=O was read as PLK1 PBD inh 3.4µM*, BAZ2B inh -25%, HP1b chromo inh 17%, G9a inh 7%, JMJD2A Tudor inconclusive and VDR inhibitor inconclusive.
Cc1ccc[n+](-c2[nH]c(=O)sc2/C=N/N=C(\[O-])c2cccnc2)c1 was read as PLK1 PBD inh -10%, BAZ2B inh -11%, HP1b chromo inh 41%, G9a inh inconclusive, JMJD2A Tudor -2% and VDR inhibitor -1%.
Nc1cc(Cl)ccc1N1CCCCCC1 was read as PLK1 PBD inh -24%, BAZ2B inh -38%, HP1b chromo inh -14%, G9a inh 10µM*, JMJD2A Tudor -24% and VDR inhibitor 8%.
`CC(=O)NC1(c2ccc(F)cc2)CCN(C(=O)Nc2ccc(F)cc2F)CC1` gave PLK1 PBD inh 2%, BAZ2B inh 5%, HP1b chromo inh 48%, G9a inh -7%[12.7 µM], JMJD2A Tudor -1% and VDR inhibitor 4%.
`O=C(Nc1cccc(F)c1)C1CC(=O)N(c2ccc(Cl)cc2)C1` (stereo unspecified) gave PLK1 PBD inh inconclusive, BAZ2B inh -6%, HP1b chromo inh 26%, G9a inh -26%[2.33 µM], JMJD2A Tudor 1%[57.1 µM] and VDR inhibitor 9%.
`O=C(O)C(Cc1ccccc1)n1c(=S)[nH]c2ccccc2c1=O` (stereo unspecified) gave PLK1 PBD inh inconclusive, BAZ2B inh -10%, HP1b chromo inh 48%, G9a inh inconclusive, JMJD2A Tudor 14µM* and VDR inhibitor 7%.
For C=C1CC2C(=O)N(Cc3cc(OC)ccc3OC)C(C(=O)OCC)(C(=O)OCC)C1N2C(=O)OC(C)(C)C (stereo unspecified) the results were PLK1 PBD inh -11%, HP1b chromo inh 19%, JMJD2A Tudor -27% and VDR inhibitor -9%.
CN(CC(=O)Nc1cccc(Cl)c1)S(=O)(=O)c1ccc2c(c1)n(C)c(=O)c(=O)n2C was read as PLK1 PBD inh -8%, BAZ2B inh -5%, HP1b chromo inh -11%, JMJD2A Tudor inconclusive and VDR inhibitor 79µM*.
For O=C(Nc1ccc(S(=O)(=O)NC2=NCCCCC2)cc1)c1cccc(OC(F)F)c1 the results were PLK1 PBD inh 3%.
Screening O=C1c2ccccc2C(=O)c2c1cccc2N(CCO)CCO returned PLK1 PBD inh -21%, BAZ2B inh 50µM*, HP1b chromo inh inconclusive, G9a inh 45µM*, JMJD2A Tudor inconclusive and VDR inhibitor -2%.
For Cc1cc(C)n(CCc2nc3c4ccccc4nc(SCc4ccc(F)cc4)n3n2)n1 the results were BAZ2B inh -6%, HP1b chromo inh 32%, G9a inh 10%[59 µM], JMJD2A Tudor -18% and VDR inhibitor 1%.
COc1ccccc1C(=O)NC(=S)Nc1cccnc1Cl was read as PLK1 PBD inh inconclusive, BAZ2B inh -29%, HP1b chromo inh inconclusive, G9a inh 10µM*, JMJD2A Tudor -25% and VDR inhibitor -8%.
Screening N#C/C(=C\c1ccc(O)c(O)c1)C(=O)NCCCc1ccccc1 returned PLK1 PBD inh -19%, BAZ2B inh 8.9µM*, HP1b chromo inh inconclusive, G9a inh 3.4µM*, JMJD2A Tudor 45µM* and VDR inhibitor inconclusive.
`C=CCn1c(C)cc(C(=O)CSc2nc3ccccc3c(=O)[nH]2)c1C` gave PLK1 PBD inh 12µM*, BAZ2B inh inconclusive, HP1b chromo inh -24%, G9a inh 50µM*, JMJD2A Tudor -9%[11.4 µM] and VDR inhibitor -13%.
`O=c1c2cc(Br)ccc2[nH]c(=S)n1Cc1ccccn1` gave PLK1 PBD inh inconclusive, BAZ2B inh -4%, HP1b chromo inh 47%, G9a inh 7.9µM*, JMJD2A Tudor -8% and VDR inhibitor -10%.
O=S(=O)(c1cccc(-c2nnco2)c1)N1CCOCC1 was read as PLK1 PBD inh -4%, BAZ2B inh 6%, HP1b chromo inh 25%, G9a inh 15%, JMJD2A Tudor -2% and VDR inhibitor -6%.
For CCSc1ccccc1C(=O)Nc1ccc(S(=O)(=O)NC(C)=O)cc1 the results were PLK1 PBD inh -24%, BAZ2B inh -14%, HP1b chromo inh 7%, JMJD2A Tudor 50µM* and VDR inhibitor 9%.
For NC(=O)CC[C@@H]1NC(=O)[C@H](CO)NC(=O)c2cc([N+](=O)[O-])cc(I)c2NCCC[C@@H](C(N)=O)NC(=O)[C@H](Cc2ccc(O)cc2)NC1=O the results were PLK1 PBD inh -9%, BAZ2B inh inconclusive, HP1b chromo inh 13%, G9a inh 50µM*, JMJD2A Tudor -36% and VDR inhibitor -2%.
`O=C1/C(=C/c2ccc(C(=O)O)cc2)CCC/C1=C\c1ccc(C(=O)O)cc1` gave PLK1 PBD inh -11%, BAZ2B inh 3%, HP1b chromo inh 33%, G9a inh -44%[59 µM], JMJD2A Tudor -11% and VDR inhibitor inconclusive.

Compound activity: PubChem, National Center for Advancing Translational Sciences (NCATS)
